Source: PubChem BioAssay AID488969 (Vanderbilt High Throughput Screening Facility, 2010)
In all, about 110,000 compounds were measured (“z-score”: median about -0.1, highest 2% from about 2 on). This is one part of a sample in which the highest values are shown more often than they occur. The source made the active and inactive calls.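 Rule for the calls: active = z-score in the third read window above 3 or below -3; inactive = the rest.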

Each molecule was assayed against Metabotropic glutamate receptor 8 (Rattus norvegicus) (UniProt P70579) (assay: mGluR8 Gi/Go-coupled signaling modulation – cell-based, rat, thallium flux, HTS, primary screen (AID 488969)). Details: HEK293 rat mGluR8, GIRK (G protein-gated inwardly rectifying potassium channel) thallium flux, FluoZin2; at 10 µM; stronger effect = higher value; submaximal glutamate (EC20) added with thallium.
Metabotropic glutamate receptor 8 (Rattus norvegicus), sequence (P70579 whole entry, looked up): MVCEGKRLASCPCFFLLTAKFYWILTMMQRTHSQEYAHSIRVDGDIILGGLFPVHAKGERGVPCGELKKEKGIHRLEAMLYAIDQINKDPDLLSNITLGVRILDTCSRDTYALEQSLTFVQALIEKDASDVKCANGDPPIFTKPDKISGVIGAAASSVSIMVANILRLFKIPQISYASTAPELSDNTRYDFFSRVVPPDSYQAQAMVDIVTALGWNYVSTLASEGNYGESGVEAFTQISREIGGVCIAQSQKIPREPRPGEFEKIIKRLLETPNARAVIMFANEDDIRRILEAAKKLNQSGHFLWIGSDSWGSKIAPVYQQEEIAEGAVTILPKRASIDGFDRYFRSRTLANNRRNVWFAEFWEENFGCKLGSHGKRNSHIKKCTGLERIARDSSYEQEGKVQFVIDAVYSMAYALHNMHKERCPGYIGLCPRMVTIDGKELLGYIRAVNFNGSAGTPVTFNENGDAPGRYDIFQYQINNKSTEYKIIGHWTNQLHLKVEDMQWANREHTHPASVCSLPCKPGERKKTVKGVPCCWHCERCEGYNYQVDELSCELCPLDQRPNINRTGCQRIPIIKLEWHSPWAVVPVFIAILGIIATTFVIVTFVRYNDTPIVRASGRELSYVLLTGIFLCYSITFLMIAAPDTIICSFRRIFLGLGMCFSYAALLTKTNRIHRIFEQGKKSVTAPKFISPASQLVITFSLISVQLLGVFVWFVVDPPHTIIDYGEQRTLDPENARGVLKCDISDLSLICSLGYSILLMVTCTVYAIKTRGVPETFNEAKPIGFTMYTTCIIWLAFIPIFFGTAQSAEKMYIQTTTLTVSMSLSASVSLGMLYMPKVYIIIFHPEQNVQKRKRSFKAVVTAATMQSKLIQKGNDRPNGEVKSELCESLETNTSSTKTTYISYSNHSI

Structure (SMILES) | z-score
Cc1cccc(OCc2nnc(SCC(=O)N3CCc4ccccc43)n2C)c1 | 2.88
COc1cc(OC)c(C2C(C(=O)N3CCOCC3)=C(C)NC3=C2C(=O)CC(C)(C)C3)cc1OC (centres undefined) | -0.103
C=CCc1ccccc1OCC(O)CN(CC)CC (centres undefined) | 0.0462
O=C1NC(=O)[C@@H]2C3c4ccccc4C=CN3[C@H](C(=O)c3cccs3)[C@H]12 (some centres undefined) | -0.687
CC(C)n1c(-c2ccccc2F)n[nH]c1=S | 0.0711
Cc1sc(NC(=S)NC(=O)C(C)(C)C)c(C(N)=O)c1C | -0.0974
CCCCSc1nc(C)nc2c1c(=O)n(C)c(=O)n2C | -0.303
O=C(NCc1ccccn1)C(F)(F)C(F)(F)C(=O)NCc1ccccn1 | -0.509
CCN(CC)CCNC(=O)CS(=O)Cc1nc(-c2ccc(Cl)cc2)oc1C (centres undefined) | 2.41
CN(C)CCCOC(=O)c1ccccc1Cl | 0.35
O=C(NCC(=O)N(Cc1ccco1)C(C(=O)NC1CCCC1)c1cccnc1)c1ccco1 (centres undefined) | 2.19
C=CCn1c(SCCOC)nc2c1c(=O)[nH]c(=O)n2C | -0.444
COc1ccc(C(=O)N2CCN(C3CCC(c4ccccc4)CC3)CC2)cc1OC (centres undefined) | -1.61
Cc1cccc(-n2c(-c3ccco3)nc3nc4ccccc4nc32)c1 | -0.0341
CC(C)COc1ccc(Cc2cnc(N)nc2N)cc1 | 7.02 (active)
O=C(Nc1ccccc1N1CCCCC1)c1ccco1 | -0.657
O=C(N/N=C/c1ccc(Sc2ccccn2)o1)c1cc2ccccc2cc1O | 6.43 (active)
CCOC(=O)c1cc2n(c1N)-c1ccccc1C2=O | 5.13 (active)
COc1ccccc1NC(=S)NC(=O)CCCOc1ccc(Cl)cc1Cl | -0.0968
CCCC(=O)Nc1nc2ccc3nc(C)sc3c2s1 | -0.507
COC(=O)c1sc(NC(=S)NC(=O)c2cccc(C)c2)nc1C | 4.51 (active)
COCCn1c(CN(C)Cc2ccccc2)nc2c1c(=O)n(C)c(=O)n2C | -0.377
COn1c(=O)c(-c2ccc(Cl)cc2)[n+]([O-])c2ccccc21 | -0.503
COc1ccc(S(=O)(=O)N2CCN(C(=O)c3ccco3)CC2)cc1OC | -0.51
Cc1cc(C(=O)OCC(=O)Nc2ccc(F)c(F)c2)c(C)o1 | 0.0113

Structure (SMILES) | z-score
CCC(C)(C(=O)NC1CCCCC1)N(C(=O)c1ccccn1)c1ccc(C)cc1 (centres undefined) | -0.103
Cc1ccc(C(=O)NC(=S)N2CCN(c3ccc([N+](=O)[O-])cc3)CC2)cc1 | 0.426
CCCCn1c(-c2csc3c2CCCC3)n[nH]c1=S | 6.19 (active)
O=C(Cn1cc([N+](=O)[O-])cn1)N1CCc2ccccc21 | 0.0712
CC1(C)Cc2nc3[nH]c(=S)n(-c4ccccc4)c(=O)c3cc2CO1 | -0.126
O=C(NC(=S)N1CCN(c2c(Cl)cccc2[N+](=O)[O-])CC1)c1cccs1 | -4.63 (active)
O=C(c1cc(-c2ccccc2)on1)N1CCCC1 | 3.32 (active)
O=C(CC(c1ccco1)C1CCCCC1=O)c1ccccc1 (centres undefined) | -0.656
Cc1[nH]n(-c2ccccc2)c(=O)c1-c1cccc(Cl)c1 | 0.257
CCOc1ccc(NC(=O)Nc2ccc3nccnc3c2)cc1 | -0.163
CN1CCN(Cc2nc3c(c(=O)[nH]c(=O)n3C)n2CCc2ccccc2)CC1 | -0.00916
CCCCOP(=O)(OCCCC)C(O)c1ccc(Br)cc1 (centres undefined) | -0.269
O=C(Cc1cccs1)Nc1ccc(Cl)cc1 | 0.318
S=C(NCc1ccccc1)NCc1ccccc1 | 0.346
O/N=C/c1cc(Cl)ccc1OCc1ccccc1Cl | -0.352
COC(=O)c1ccc(CSc2nnc(Nc3cccc(OC)c3)s2)o1 | 0.67
CC(C)NC(=S)N/N=C/c1cc(Br)ccc1O | 6.43 (active)
Cc1csc(=NC(=O)c2ccccc2)n1Cc1ccco1 | -0.784
Cc1ccccc1C(=O)NNC(=S)Nc1cccc(C(F)(F)F)c1 | -0.0547
COC(=O)Cc1nnc(NC(=O)C(C)C)s1 | 0.0291
O=C(c1ccccc1)c1ccc(OCCCCN2CCCCC2)cc1 | -0.455
Cc1ccc(NC(=O)COc2ccccc2)c(NC(=O)c2ccccc2C)c1 | 0.00484
COc1nnc(-c2ccc(N3CCCCC3)c(NC(=O)C3CCCCC3)c2)c2ccccc12 | -0.3
Cc1ccnc(N2CCC(C(=O)NNC(=O)COc3cccc4ccccc34)CC2)n1 | 0.336
Cc1ccc(/C=C/C2=NN(Cc3ccc(Cl)c(Cl)c3)C(=O)CC2)cc1 | -0.176

Structure (SMILES) | z-score
O=C(Nc1ccccc1)c1cccc(N2C(=O)CCC2=O)c1 | -0.0312
COc1ccc(CNC(=O)Cc2csc(Nc3nc(=S)[nH]c4ccccc34)n2)cc1 | 8.83 (active)
O=c1c2ccccc2[nH]c(=S)n1C1CCCCC1 | 12.5 (active)
CC(=O)NC(CC(=O)Nc1cccc(S(=O)(=O)N2CCCCC2)c1)c1ccccc1 (centres undefined) | 0.132
Cc1cc(N2CCOCC2)nc2ccc(NC(=O)CCC(=O)N3CCC(C)CC3)cc12 | 0.27
C=CCn1c(SCC(=O)NC)nc2sc3c(c2c1=O)CCC3 | -0.523
COc1ccccc1NC(=O)CSc1nc(O)c(Cc2ccccc2)c(=O)[nH]1 | 0.381
COc1ccc(S(=O)(=O)N2CCC(CN3C(=O)c4cccc5cccc(c45)C3=O)CC2)cc1 | -0.138
Cc1ccccc1NC(=O)COC(=O)/C=C/c1cn(-c2ccccc2)nc1-c1cccnc1 | -0.0968
CC(=O)Nc1ccc(Oc2cc(C#N)c(C#N)cc2N2CCCCCC2)cc1 | 1.3
CC(C)CC(=O)NC(=S)Nc1nc(-c2cccc3ccccc23)cs1 | 2.97
CCOc1ccc(N2C(=O)c3ccccc3C2=O)cc1 | -1.29
C/C(N)=C(/C#N)C(=O)CN1CCCCC1 | 0.678
CC(C)NC(=S)Nc1cccc2cnccc12 | -0.271
Cc1cc(C)nc(SC2CCOC2=O)n1 (centres undefined) | -0.0163
Clc1ccc2c(c1)-c1nnc(Br)n1-c1ccccc1S2 | -4.38 (active)
CN1C(=O)c2cccc(N(C)C)c2C1=O | -0.183
O=C(Cc1ccccc1)NC(=S)Nc1cc(C(F)(F)F)ccc1Cl | 0.00533
CC1CCN(CCCn2c(=S)[nH]c3ccccc3c2=O)CC1 | 0.0115
Cc1cccc(-c2n[nH]c(=S)n2/N=C/c2ccc(C)o2)c1 | 0.433
COc1ccc(N(C(=O)Cc2cccs2)C(C(=O)NC2CCCCC2)c2cccn2C)cc1 (centres undefined) | -0.0427
CCC(=O)Nc1nc2ccc(S(C)(=O)=O)cc2s1 | 0.244
Cc1cc(NC(=O)C(=O)NCCN2CCN(C(=O)c3cccs3)CC2)ccc1Br | -0.64
Clc1ccccc1CN(Cc1ccccc1)C(c1cccs1)c1nnnn1C1CCCC1 (centres undefined) | -0.135
